The full list was thinned out, with hits kept by preference.
TTR transcr act: TTR transcription activation, primary screen; activation, % at 16.7 µM; SH-SY5Y TTR promoter Gaussia luciferase, luminescence; 100% = recombinant luciferase protein wells; AID 1117267; 92,000 compounds, 1.3% hits;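 active = activation above the mean of all tested compounds plus 3 SD, cut at about 9.5% in these data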;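 note: cells exposed to compounds for one day before reading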
HuH7 TTR inh: counter-screen for TTR activators: TTR transcription inhibitors in HuH7 cells; 1,100 compounds, 4% hits; inhibition, % at 16.7 µM; HuH7 TTR promoter-Gaussia luciferase reporter, luminescence; shares compounds with TTR transcr act;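 active = average inhibition above the solvent-only control wells' mean plus 3 SD, cut at about 15% in these data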;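 note: inhibitors lower well luminescence so higher value means more inhibition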
TTR up confirm: human TTR transcription activation, confirmation; 1,100 tested, under 10 active; shares compounds with TTR transcr act; activation, % at 16.7 µM; SHSY5Y TTR promoter Gaussia luciferase, luminescence; 100% = purified Lucia enzyme wells, no cells;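 active = mean activation above a set limit taken from the earlier primary screen, cut at about 11% in these data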
Numbers stand for hits; i = inactive.

SMILES | TTR transcr act | others
O=c1[nH]cnc2nc(-c3ccc(N(CCCl)CCCl)cc3)[nH]c12 | i
COc1ccc2c3c1OC1C(=O)CC[C@@]4(O)[C@@H](C2)N(C)CC[C@]314 (some centres undefined) | i
O=C(Cc1ccccc1)OCCN1CCOCC1 | i
COCCNC(=O)N1[C@H]2CC[C@@H]1C(C(=O)OC)=C(c1ccc(OC(F)(F)F)cc1)C2 | i
COc1ccc2c3c1OC1[C@H](O)CCC4[C@@H](C2)N(C)CC[C@]314 (some centres undefined) | i
c1cnc(OCCN2CC2)cn1 | i
c1ccc(N2C3C4CC(C5CCCC54)C32)cc1 (centres undefined) | i
c1cc(OCCN2CC2)ccn1 | 10 | HuH7 TTR inh=i;TTR up confirm=i
COC(=O)C1C(c2ccc(I)cc2)CC2CCC1N2C (centres undefined) | i
COc1ccc2c(c1O)C13CCN(C)C(C2)C1CCC(=O)C3 (centres undefined) | 24 | HuH7 TTR inh=i;TTR up confirm=i

High-throughput results deposited in PubChem BioAssay by The Scripps Research Institute Molecular Screening Center.
